Assay [1] concerns Plasmodium falciparum Sir2 (PF13_0152, Sir2A). As to the kind of experiment: Plasmodium falciparum Sir2A binding compounds – biochemical, small-molecule microarray, 635 nm fluorescence, primary screen (AID 1098).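 Also: score merges spot fluorescence intensity with its signal-to-noise ratio.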 The settings on record: fluorescence 635 nm, higher = more signal.
Assay [2] can be described thus: probe aDKK1 binding to arrayed compounds – biochemical, biotinylated probe, 635/667 nm fluorescence, primary screen (AID 1099).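 Also: score merges 667nm spot fluorescence with signal to noise across triplicate slides.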 The settings on record: small-molecule microarray, higher = more signal.
Assay [3] can be described thus: probe aCHRDL2 binding to arrayed compounds – biochemical, biotinylated probe, 635/667 nm fluorescence, primary screen (AID 1100). The settings on record: small-molecule microarray, higher = more signal.
The nature of assay [4]: change in splice reporter luminescence, either direction, cell-based, HEK293, spliceosome inhibition project, primary screen (AID 1101).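 Also: HEK293 cells carrying a splicing-competent luciferase reporter gene; test concentration not given here.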 The conditions noted are these: HEK293 splicing luciferase reporter, 24 h, higher = more signal, called active from +8 up or from −8 down. (In general: A reporter such as luciferase makes a cellular process visible.)
The target of assay [5] is Fibroblast growth factor 10 (Homo sapiens) (UniProt O15520). Description: compounds binding fibroblast growth factor 10 – biochemical, small-molecule microarray, 635 nm fluorescence, primary screen (AID 1102). The settings on record: FGF10 binding, fluorescence 635 nm, higher = more signal.
Sequence of Fibroblast growth factor 10 (Homo sapiens) (O15520 whole entry, looked up): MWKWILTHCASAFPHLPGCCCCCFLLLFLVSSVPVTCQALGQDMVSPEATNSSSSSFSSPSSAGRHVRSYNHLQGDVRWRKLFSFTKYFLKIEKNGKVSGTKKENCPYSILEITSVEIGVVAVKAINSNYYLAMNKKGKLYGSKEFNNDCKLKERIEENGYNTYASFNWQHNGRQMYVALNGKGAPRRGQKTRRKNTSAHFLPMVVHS
For assay [6], the system named is glycogen synthase kinase-3 (GSK3A per assay name; protocol says GSK3B). Description: compounds binding glycogen synthase kinase-3 – biochemical, small-molecule microarray, 635 nm fluorescence, GSK3A, primary screen (AID 1103). Also: the record names both GSK3A and GSK3B. The conditions noted are these: fluorescence 635 nm, higher = more signal.
Assay [7] has as its target Epidermal growth factor receptor (Homo sapiens) (UniProt P00533). As to the kind of experiment: compounds binding epidermal growth factor receptor – biochemical, small-molecule microarray, 635 nm fluorescence, primary screen (AID 1104).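 Also: score merges 667 nm emission intensity with spot signal to noise over triplicate slides.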 The settings on record: EGFR binding, higher = more signal.
In assay [8] the target is Follistatin-related protein 3 (Homo sapiens) (UniProt O95633). Description: compounds binding follistatin-related protein 3 – biochemical, small-molecule microarray, 635 nm fluorescence, primary screen (AID 1105).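 Also: score merges emission near 667 nm and signal to noise per printed spot across three slides.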 The conditions noted are these: FSTL3 binding, higher = more signal.
Sequence of Follistatin-related protein 3 (Homo sapiens) (O95633 whole entry, looked up): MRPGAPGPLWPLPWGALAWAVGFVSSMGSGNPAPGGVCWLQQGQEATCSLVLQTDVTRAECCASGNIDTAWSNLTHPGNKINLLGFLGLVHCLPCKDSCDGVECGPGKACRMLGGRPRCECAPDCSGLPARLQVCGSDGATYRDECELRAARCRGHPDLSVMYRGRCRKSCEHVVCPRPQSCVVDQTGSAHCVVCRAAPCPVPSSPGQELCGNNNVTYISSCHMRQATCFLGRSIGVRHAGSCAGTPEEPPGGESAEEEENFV
Assay [9] deals with Dickkopf-related protein 1 (Homo sapiens) (UniProt O94907). Description: small molecules binding DKK1 protein – biochemical, small-molecule microarray, 635 nm fluorescence scan, primary screen (AID 1106).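 Also: score merges emission near 667 nm with signal to noise over three replicate slides.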 The settings on record: higher = more signal.
Sequence of Dickkopf-related protein 1 (Homo sapiens) (O94907 whole entry, looked up): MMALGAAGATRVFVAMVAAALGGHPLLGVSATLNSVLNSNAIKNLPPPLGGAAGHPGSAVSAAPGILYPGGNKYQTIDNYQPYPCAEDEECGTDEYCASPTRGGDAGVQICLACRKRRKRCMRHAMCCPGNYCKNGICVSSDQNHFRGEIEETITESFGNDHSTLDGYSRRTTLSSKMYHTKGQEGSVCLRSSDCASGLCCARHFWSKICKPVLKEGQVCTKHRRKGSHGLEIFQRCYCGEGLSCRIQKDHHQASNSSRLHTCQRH
Assay [10] relates to Inhibin beta A chain (activin A). Description: small molecules binding activin A – biochemical, small-molecule microarray, 635 nm fluorescence scan, primary screen (AID 1107).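 Also: mouse activin A protein probed at 4.33 µg/mL on printed slides; score merges bound-protein fluorescence near 667 nm with spot signal-to-noise.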 The conditions noted are these: INHBA, higher = more signal.
The test system of assay [11] is Human papillomavirus type 1a protein E7 (residues 44-93). Description: small molecules binding HPV E7 44-93 – biochemical, small-molecule microarray, residues 44-93, 635 nm fluorescence, primary screen (AID 1108).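 Also: E7 fragment applied at 1 µg/mL in TBST for 1 h at 4 C; score combines spot fluorescence with its signal to noise ratio.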 The settings on record: fluorescence 635 nm, higher = more signal.
A short description of assay [12]: hepatitis C replication reporter changes, two-sided – Huh7 cells, luciferase reporter, HCV replication inhibitor project, primary screen (AID 1109).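 Also: huh7 hepatoma cells harbouring a luciferase neomycin HCV replicon reporter; luciferase luminescence as measure of HCV replicon replication; test concentration not given here.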 The settings on record: Huh7 HCV replicon luciferase reporter, 48 h; higher = more signal.
Assay [13] concerns the target Left-right determination factor 2 (Homo sapiens) (UniProt O00292). As to the kind of experiment: small molecules binding LEFTY2 protein – biochemical, small-molecule microarray, 635 nm fluorescence scan, primary screen (AID 1110). The settings on record: higher = more signal.
Assay [14] concerns the target Calmodulin-1 (Homo sapiens) (UniProt P0DP23). Description: small molecules binding calmodulin-1 with EGTA – biochemical, small-molecule microarray, Cy5-labelled CALM1, profiling panel (AID 1111).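 Also: labelled calmodulin applied in Tris saline Tween buffer holding calcium plus EGTA and DTT.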 The conditions noted are these: Cy5-CALM1 binding fluorescence, higher = more signal.
Assay [15] shares this target. Description: small molecules binding Ca-loaded calmodulin-1 – biochemical, small-molecule microarray, Cy5-labelled CALM1, plus calcium, artefact control for SMM control-protein annotation, profiling panel (AID 1112).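 Also: score merges spot fluorescence with signal to noise from triplicate slides.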 The settings on record: Cy5-CALM1 binding fluorescence, higher = more signal.
The nature of assay [16]: probe aWnt5a binding to arrayed compounds – biochemical, biotinylated probe, 635/667 nm fluorescence, primary screen (AID 1113).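 Also: score merges 667 nm fluorescence intensity with signal-to-noise per printed feature.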 The conditions noted are these: small-molecule microarray, higher = more signal.
Assay [17] is described as follows: probe aShh binding to arrayed compounds – biochemical, biotinylated probe, 635/667 nm fluorescence, primary screen (AID 1114).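 Also: probe is biotin-labelled aShh protein from a stem cell growth factor screen; measures binding of labelled protein to compounds printed on the slide; score merges feature fluorescence at 667 nm with signal-to-noise.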 The settings on record: small-molecule microarray, higher = more signal.
The nature of assay [18]: probe aNog binding to arrayed compounds – biochemical, biotinylated probe, 635/667 nm fluorescence, primary screen (AID 1115).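 Also: probe is biotinylated aNog protein used at 0.15 µg/mL for 1 h at 4 C; z-score combines 667 nm fluorescence of each spot with its signal to noise.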 The settings on record: small-molecule microarray, higher = more signal.
The target in assay [19] is Torsin-1A-interacting protein 1 (Homo sapiens) (UniProt Q5JTV8). As to the kind of experiment: compound microarray binding of lysate hLAP1 – cell lysate, small-molecule microarray, COS7 lysate, 635/667 nm fluorescence, primary screen (AID 1116). The conditions noted are these: 635 nm fluorescence, higher = more signal.
Sequence of Torsin-1A-interacting protein 1 (Homo sapiens) (Q5JTV8 whole entry, looked up): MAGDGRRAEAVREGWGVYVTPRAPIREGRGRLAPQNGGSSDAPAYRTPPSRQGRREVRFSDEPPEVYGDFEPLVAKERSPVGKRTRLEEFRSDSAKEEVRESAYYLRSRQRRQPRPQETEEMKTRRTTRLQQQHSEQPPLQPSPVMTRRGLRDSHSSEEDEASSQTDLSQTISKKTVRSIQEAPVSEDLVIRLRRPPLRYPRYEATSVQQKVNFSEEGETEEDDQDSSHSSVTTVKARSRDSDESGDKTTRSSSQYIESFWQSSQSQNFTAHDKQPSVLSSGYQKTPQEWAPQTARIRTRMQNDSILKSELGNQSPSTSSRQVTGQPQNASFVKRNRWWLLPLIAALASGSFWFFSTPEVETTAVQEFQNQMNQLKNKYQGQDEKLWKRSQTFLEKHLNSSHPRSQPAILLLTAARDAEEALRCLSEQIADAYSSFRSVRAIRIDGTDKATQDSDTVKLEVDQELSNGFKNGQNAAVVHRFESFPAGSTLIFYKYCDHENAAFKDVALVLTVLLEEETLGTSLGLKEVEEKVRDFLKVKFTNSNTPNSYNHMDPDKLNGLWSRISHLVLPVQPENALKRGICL
The target in assay [20] is Alpha-bungarotoxin (Bungarus multicinctus) (UniProt P60615). Description: compounds binding labelled alpha-BTX control protein – biochemical, small-molecule microarray, Alexa647 label, 635/667 nm fluorescence, artefact control for SMM control protein annotation, profiling panel (AID 1117). The conditions noted are these: alpha-BTX-A647 binding fluorescence, higher = more signal.
Sequence of Alpha-bungarotoxin (Bungarus multicinctus) (P60615 whole entry, looked up): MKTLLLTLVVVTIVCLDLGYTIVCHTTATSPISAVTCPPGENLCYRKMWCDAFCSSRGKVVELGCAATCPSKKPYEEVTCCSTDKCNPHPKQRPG

Active and inactive are the calls of the source.

Sequence of Epidermal growth factor receptor (Homo sapiens) (P00533 whole entry, looked up): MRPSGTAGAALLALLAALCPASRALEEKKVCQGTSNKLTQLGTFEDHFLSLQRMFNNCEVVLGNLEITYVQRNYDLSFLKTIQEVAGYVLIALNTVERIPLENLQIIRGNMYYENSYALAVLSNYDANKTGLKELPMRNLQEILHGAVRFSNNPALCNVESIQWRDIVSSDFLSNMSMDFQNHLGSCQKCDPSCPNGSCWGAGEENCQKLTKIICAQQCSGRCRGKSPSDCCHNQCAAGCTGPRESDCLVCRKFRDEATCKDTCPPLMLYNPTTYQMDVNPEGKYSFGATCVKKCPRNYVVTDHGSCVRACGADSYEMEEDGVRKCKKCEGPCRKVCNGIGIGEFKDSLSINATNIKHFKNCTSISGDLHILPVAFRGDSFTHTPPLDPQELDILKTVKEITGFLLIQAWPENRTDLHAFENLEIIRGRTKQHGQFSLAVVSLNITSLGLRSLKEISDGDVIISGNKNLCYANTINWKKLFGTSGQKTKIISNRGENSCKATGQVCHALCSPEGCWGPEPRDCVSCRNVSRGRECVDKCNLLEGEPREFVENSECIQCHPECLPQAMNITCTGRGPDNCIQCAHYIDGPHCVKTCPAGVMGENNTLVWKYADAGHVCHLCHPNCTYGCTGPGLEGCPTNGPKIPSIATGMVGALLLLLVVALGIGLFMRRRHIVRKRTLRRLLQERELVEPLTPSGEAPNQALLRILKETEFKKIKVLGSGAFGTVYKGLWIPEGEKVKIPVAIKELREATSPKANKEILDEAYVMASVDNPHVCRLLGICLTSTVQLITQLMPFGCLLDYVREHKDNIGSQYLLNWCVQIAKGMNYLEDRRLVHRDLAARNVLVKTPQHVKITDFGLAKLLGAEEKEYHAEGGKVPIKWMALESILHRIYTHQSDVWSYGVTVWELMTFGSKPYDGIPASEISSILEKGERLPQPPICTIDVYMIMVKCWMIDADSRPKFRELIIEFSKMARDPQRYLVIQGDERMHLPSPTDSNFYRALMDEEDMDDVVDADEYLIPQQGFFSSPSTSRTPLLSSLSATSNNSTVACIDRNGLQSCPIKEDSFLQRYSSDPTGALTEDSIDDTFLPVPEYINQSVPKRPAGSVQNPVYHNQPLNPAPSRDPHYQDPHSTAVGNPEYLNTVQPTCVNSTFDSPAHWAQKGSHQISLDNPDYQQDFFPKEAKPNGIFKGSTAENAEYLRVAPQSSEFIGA
Sequence of Left-right determination factor 2 (Homo sapiens) (O00292 whole entry, looked up): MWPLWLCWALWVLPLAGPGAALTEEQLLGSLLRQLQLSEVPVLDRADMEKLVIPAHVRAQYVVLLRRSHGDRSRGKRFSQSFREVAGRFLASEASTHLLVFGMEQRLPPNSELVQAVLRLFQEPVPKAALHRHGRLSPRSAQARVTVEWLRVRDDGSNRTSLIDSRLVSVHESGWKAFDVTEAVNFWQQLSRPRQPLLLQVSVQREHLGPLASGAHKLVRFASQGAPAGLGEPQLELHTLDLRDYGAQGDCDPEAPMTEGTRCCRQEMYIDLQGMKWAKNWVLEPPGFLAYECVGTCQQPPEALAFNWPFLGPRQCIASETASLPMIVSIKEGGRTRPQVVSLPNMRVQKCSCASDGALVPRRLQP

In the case of `CCC1=C2CN(Cc3ccccc3Br)[C@@H]([C@@H](O)Cc3ccccc3)C2C=CCC1` (stereo not given in full), the composite z-score is 0.124 in assay [1]; -0.0181 in assay [2]; -0.311 in [3]; 0.597 in assay [5]; 0.6 in [6]; 0.164 in assay [7]. In addition, the composite z-score amounted to 0.961 in [8]; 0.513 in assay [9]; 0.677 in assay [10]; 1.38 in assay [11]; 0.473 in [13]; 0.417 in assay [14]. For the same compound, the composite z-score in assay [15] was -0.419; in assay [16], -0.148; in [17], -0.0709; in assay [18] it was -0.278; in [19] it was -0.131; in assay [20], 0.616. The z-score was -2.14 (inactive) in assay [4] and -2.97 in assay [12].
`C[C@H]1C2[C@H](Cc3ccccc3)NC(=O)[C@]23C(=O)N[C@H](Cc2ccccc2)C(=O)N[C@@H](Cc2ccccc2)C(=O)NC/C=C\C/C=C/C3[C@@H]2O[C@]12C` (stereo not given in full): the composite z-score in assay [1] is 0.0468; in [2], -0.315; in assay [3], -0.202; in [5] it was 0.345; in assay [6], -0.256; in assay [7], -0.228. In addition, the composite z-score in assay [8] is 0.223; in assay [9], 0.409; in assay [10], 1.16; in [11] it was -0.767; in assay [13], 0.419; in assay [14], -0.297. The composite z-score in assay [15] was -0.348; in assay [16], -0.199; in [17], -0.0553; in assay [18] it was 0.471; in assay [19], 0.86; in [20] it was -0.506. Besides, the z-score is -0.148 (inactive) in assay [4] and -0.204 in assay [12].
On to `CCOC(=O)C[C@H]1[C@H](OC(=O)c2cc3ccccc3oc2=O)[C@@H](NC(=O)c2ccc3ccccc3c2)c2cc(OCCCO)ccc2N1C(=O)c1ccc2ccccc2n1`, for which the composite z-score was 0.209 in [1]; 0.0447 in assay [2]; -0.19 in [3]; 0.876 in assay [5]; 0.4 in [6]; 0.573 in [7]. Moreover, the composite z-score in [8] was 1.09; in assay [9], 0.858; in assay [10], 0.392; in [11] it was -0.0309; in assay [13], 0.57; in assay [14], -0.0337. Also, the composite z-score in [15] is -0.463; in [16], 0.0554; in [17], -0.138; in assay [18] it was 0.193; in [19], 0.529; in assay [20], 0.992. Also, the z-score was -0.017 (inactive) in [4] and -1.15 in assay [12].
For `CO[C@@H]1COC(=O)[C@H](COCc2ccccc2)NC(=O)CC=C[C@@H](C)[C@H](OC)COC(=O)[C@H](COCc2ccccc2)NC(=O)CC=C[C@H]1C`, the composite z-score is -0.23 in assay [1]; -0.466 in assay [2]; -0.942 in assay [3]; 0.168 in [5]; 0.376 in assay [6]; 0.48 in [7]. Moreover, the composite z-score is 0.424 in assay [8]; 0.96 in assay [9]; 1.51 in assay [10]; -0.417 in assay [11]; 0.644 in assay [13]; -0.409 in [14]. The composite z-score in [15] is -1.01; in [16] it was -0.0927; in assay [17] it was -0.0626; in assay [18], -0.349; in [19] it was -0.217; in [20], -0.774. For the same compound, the z-score is -0.923 (inactive) in assay [4] and -0.0527 in assay [12].
Regarding `CC(=O)NCCCC[C@@H]1NC(=O)[C@H]2C[C@@H](C(=O)NCCCCCCN(C)C)[C@@H](c3cccc(OCCO)c3)N2C1=O`, the composite z-score in [1] is 1.5; in [2], 0.822; in assay [3], 0.649; in assay [5], 1.39; in [6], 1.36; in assay [7] it was 1.64. Besides, the composite z-score in assay [8] is 1.1; in assay [9], 1.77; in [10], 0.298; in assay [11], 1.37; in [13], 1.45; in assay [14], -1.81. Besides, the composite z-score was -1.32 in [15]; -0.0185 in assay [16]; 0.323 in assay [17]; -0.0083 in assay [18]; 2.25 in assay [19]; 1.41 in assay [20]. In addition, the z-score is 0.567 (inactive) in assay [4] and 1.33 in assay [12].
As to `CCCC[C@@H]1C[C@H]1[C@@H](NC(=O)c1cccs1)c1ccc(Cl)cc1`, the composite z-score was 0.509 in assay [1]; 0.517 in [2]; 0.943 in assay [3]; -1.5 in assay [5]; -1.13 in [6]; -1.34 in [7]. Further, the composite z-score in assay [8] is -2.23; in [9], -1.75; in assay [10], 0.269; in assay [11], -0.416; in assay [13] it was -1.19; in assay [14], 0.27. For the same compound, the composite z-score was 0.696 in assay [15]; 0.0095 in [16]; -0.0578 in assay [17]; 0.46 in assay [18]; -0.939 in [19]; -1.37 in assay [20]. Moreover, the z-score in assay [4] is -2.23 (inactive); in assay [12], -1.27.
